VP16 counter – counter-screen for ROR gamma inhibitors: Gal4-VP16 reporter; Drosophila S2 Gal4-VP16 UAS-luciferase, luminescence, 20 h; Potency, µM (titrated, usually from 53.6 µM), without a hit: at the top dose activity, negative = inhibition, hits mostly inhibitors; 310,000 compounds, 3.5% hits; AID 2546;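 also: Gal4-VP16 expression switched on by copper sulfate through the metallothionein promoter; potency is read from the fitted curve at half-maximal effect; nearly all actives have a fitted effect of over 50% in size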
RORgamma inh – inhibitors of mouse ROR gamma transcriptional activity. P51450. Drosophila S2 Gal4-RORgamma UAS-luciferase reporter, 20 h. Potency, µM (series often up to 53.6 µM), without a hit: top-dose activity change, negative = inhibition, actives largely listed as inhibitors. 310,000 compounds, 5.4% hits; also: potency is read from the fitted curve at half-maximal effect; nearly all actives have a fitted effect of over 60% in size
Target sequence (P51450 whole entry, looked up, the tested form may be a part): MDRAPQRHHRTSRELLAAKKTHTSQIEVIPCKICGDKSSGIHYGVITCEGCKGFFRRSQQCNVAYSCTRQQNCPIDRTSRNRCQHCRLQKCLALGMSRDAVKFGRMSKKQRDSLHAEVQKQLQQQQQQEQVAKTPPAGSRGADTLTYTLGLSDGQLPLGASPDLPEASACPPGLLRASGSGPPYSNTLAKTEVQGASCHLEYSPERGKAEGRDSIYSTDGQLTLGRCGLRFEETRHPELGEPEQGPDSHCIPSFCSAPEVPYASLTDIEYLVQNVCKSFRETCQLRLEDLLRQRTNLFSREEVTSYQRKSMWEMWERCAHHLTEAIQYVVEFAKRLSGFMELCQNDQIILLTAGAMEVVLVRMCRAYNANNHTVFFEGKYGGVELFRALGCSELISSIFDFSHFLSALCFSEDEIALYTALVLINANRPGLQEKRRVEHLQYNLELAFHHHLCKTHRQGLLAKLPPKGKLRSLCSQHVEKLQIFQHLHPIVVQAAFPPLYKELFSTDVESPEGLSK
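Luminescence from a UAS-regulated Photinus luciferase reporter in stably transfected Drosophila Schneider cells is measured; decreased signal marks ROR gamma inhibition. Fusion expression is induced by 700 uM copper sulfate for 20 hr.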
TDP1 cell CPT – growth inhibition of DT40 Tdp1-/-;hTDP1 cells with camptothecin (screen for TDP1 inhibitors). chicken DT40 Tdp1-/-;hTDP1 cells + 20 nM CPT, ATP luminescence, 48 h. Potency, µM (highest dose often 46.2 µM), for inactives: top-dose activity change, negative = growth inhibition, usual class: inhibitors. 420,000 compounds, 12% hits; also: potency is read from the fitted curve at half-maximal effect; nearly all actives have a fitted effect of over 55% in size
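Chicken DT40 Tdp1-/- cells complemented with human TDP1, 400 cells/well, exposed to compounds plus 20 nM camptothecin for at least 48 h at 37 C; viability read as ATP content by CellTiter-Glo luminescence.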
DT40 TDP1 no CPT – qHTS for Inhibitors of human tyrosyl-DNA phosphodiesterase 1 (TDP1): qHTS in cells in absence of CPT. DT40 Tdp1-/- hTDP1 cells, no CPT, ATP luminescence, 48 h. Potency, µM (highest dose often 46.2 µM), for the others: top-dose activity change, negative = growth inhibition, most hits filed as inhibitors. 420,000 compounds, 15% hits; also: potency is read from the fitted curve at half-maximal effect; nearly all actives have a fitted effect of over 55% in size
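Growth kinetics read by CellTiter-Glo luminescence after ≥48 hr at 37 °C. Cells: DT40 Tdp1-/- stably carrying human TDP1, 400 per well, compound exposure in the absence of CPT (DMSO vehicle).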
ELG1 DNA repair – blocks ELG1-dependent DNA repair in HEK293T cells; HEK293T ELG1-luciferase reporter, luminescence, 16 h; DNA damage induced by 5-fluorouridine; Potency, µM (titrated, usually from 46.1 µM), without a hit: at the highest dose activity change, negative = inhibition, actives largely listed as inhibitors; 330,000 compounds, 2.3% hits; also: potency is read from the fitted curve at half-maximal effect; nearly all actives have a fitted effect of over 55% in size
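Cells (2,000 per well) received 5-fluorouridine plus test compound or DMSO and were incubated 16 hr at 37 °C, 5% CO2. Luciferase activity was read by luminescence 30 min after ONE-Glo addition; signal suppression marked inhibition of damage-induced ELG1 function.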
IL1B secr inh – blocks inflammasome-driven IL-1 beta release; THP-1 LPS/ATP IL-1B secretion, AlphaLISA, 16 h; active compounds read low; activity change, % at 57.5 µM; 360,000 compounds, 4.7% hits; in the data active = activity change below about -50%; inconclusive = mostly about -30% to -49%
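Secreted IL-1B measured by AlphaLISA bead assay after 16 h compound exposure of THP-1 cells; compounds (final up to 57.5 uM) added 1 h before LPS (250 ng/mL) and ATP (1.25 mM) stimulation; lower signal means less secretion.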
* = called active by the depositor; i = inactive; ? = inconclusive; · = no result given; [ ] = remark or other dose. Sampled rows, rich in hits. Any-hit rate of the full collection: about 21%. Unless noted, calls follow the shape of the dose curve; as a rule, active = well fitted curve in the direction sought with a large enough effect; inconclusive = small, poorly fitted or top-dose-only effect, or another doubt; inactive = no such curve, though single readings can be large; an effect the other way counts as inactive or inconclusive. % is scaled to controls: 0 for no effect and ±100 for the full control effect.

SMILES | VP16 counter | RORgamma inh | TDP1 cell CPT | DT40 TDP1 no CPT | ELG1 DNA repair | IL1B secr inh
CC(=O)C(/C=N/c1ncc(C(F)(F)F)cc1Cl)=C(\C)O | 15.8% | 2.1% | -8.1% | 14.9% | 1.2% | 0.0
COc1cccc(CNC(=O)C(NS(=O)(=O)c2cccs2)C(C)C)c1 (stereo unspecified) | · | · | -9.4% | -16.9% | · | ·
COc1ccc(C(c2c(NC(=O)c3ccccc3)sc(C)c2C)N2CCN(CCO)CC2)cc1 (stereo unspecified) | -4.8% | ? | -6.2% | -1.2% | 23.5% | 3.5
CC(C)C(OC(=O)CN1C(=O)COc2ccccc21)C(=O)NC1CCCC1 (stereo unspecified) | 1.9% | -0.6% | -16.9% | -12.7% | -21.7% | -1.3
CCN(CC)CCNc1cccc2sc3ccccc3c(=O)c12 | · | · | 23.1µM* | 18.4µM* | · | 0.0
CCOC(=O)CN1NC2(CCC(C(C)(C)C)CC2)NC1=S (stereo unspecified) | ? | 10µM* | 3.5% | -4.2% | 6.8% | 6.2
Cc1nc(Nc2nc(CSc3nc4ccccc4[nH]3)cc(=O)[nH]2)nc2ccccc12 | ? | ? | 4.11µM* | 6.51µM* | 13µM* | -86.9*
Cc1ccccc1CNC(=O)c1sc2ncnc(N(C)C3CCCCC3)c2c1C | · | · | ? | 20.6µM* | · | ·
Nc1ncnc2c1ncn2C1C=C(CO)C(O)C1O (stereo unspecified) | · | · | 0.0366µM* | 0.164µM* | · | 26.4
CC(NC(=O)c1cccc(S(=O)(=O)N(C)c2ccccc2)c1)c1cccnc1 (stereo unspecified) | · | · | 18.4µM* | 18.4µM* | ? | -6.1
COc1ccccc1CNC(=O)c1cnn(-c2nccc(-c3cccs3)n2)c1C | · | · | 18.4µM* | ? | · | ·
CCc1nc(N2CCN(S(=O)(=O)c3ccc(Br)cc3)CC2)c2c(C)c(C)sc2n1 | · | · | ? | 23.1µM* | · | -9.2
COCCNC(=O)C1CCCN(Cc2ccccc2)CC1 (stereo unspecified) | · | · | -21.6% | 1.0% | · | ?
COc1ccc(C(=O)N[C@H](C(=O)NCCCSc2ccccc2)C(C)C)cc1 | · | · | -29.7% | ? | ? | -17.6
COc1ccccc1NS(=O)(=O)c1ccc(-c2cc(C)no2)s1 | -16.0% | 21.4% | 7.31µM* | 7.31µM* | ? | 56.4
Nc1nnc(SCC(=O)OCC(=O)c2ccccc2Br)s1 | 5.1% | 3.3% | 25.9µM* | ? | 5.5% | -27.8
CCCCc1ccc(S(=O)(=O)NC(=O)C2(C)CCN2C(=O)c2cccc(F)c2)cc1 (stereo unspecified) | · | · | -11.8% | -5.3% | · | 47.0
COc1ccc(NC(=O)c2cccc3c(Br)cccc23)cc1 | -16.8% | -1.4% | ? | ? | 0.0% | 20.4
Cc1cccc(C)c1OCC(O)Cn1c2ccccc2c2ccccc21 (stereo unspecified) | -9.0% | ? | ? | 20.6µM* | 0.8% | -7.1
CC(=O)c1ccc(-c2cccc([C@H]3[C@@H]4C=CC[C@@H](C)[C@@H]4C(=O)N3Cc3ccccc3)c2)cc1 | -4.9% | 2.9% | 10.3µM* | 13µM* | ? | -20.2
Cc1ccc(Cl)cc1N1CCN(Cc2cc(=O)n3ccsc3n2)CC1 | -3.4% | 8.1% | -17.0% | ? | ? | 0.0
COC(=O)C1=C(C)N(CCCC(=O)O)C(=O)NC1c1ccc(Cl)cc1 (stereo unspecified) | · | · | -1.8% | -12.6% | · | -7.3
COc1ccc(CN(C)CC(=O)Nc2ccccc2-c2ccccc2)c(OC)c1 | -2.4% | 4.9% | ? | 18.4µM* | ? | -51.0*
O=C1CC[C@@H](OCc2ccccc2)CCN1CC[C@H](Sc1ccccc1)c1ccccc1 | -13.6% | -18.0% | 15.8µM* | 18.4µM* | ? | 20.5
CC(C)(C)c1ccc(C(=O)NNC(=S)NC(=O)c2cccnc2)cc1 | ? | 2.82µM* | 7.31µM* | 7.31µM* | ? | 83.0
SMILES | VP16 counter | RORgamma inh | TDP1 cell CPT | DT40 TDP1 no CPT | ELG1 DNA repair | IL1B secr inh
CC1=C(C(=O)OCc2ccc(C)cc2)C(c2ccccc2C(F)(F)F)CC(=O)N1 (stereo unspecified) | · | · | 23.1µM* | 20.6µM* | · | ·
COc1ccc(CCn2c(=O)[nH]c3cc(C(=O)NCCN4CCOCC4)ccc3c2=O)cc1OC | -9.9% | 8.1% | -17.6% | -28.1% | -4.1% | 7.5
CC(C)C(NS(=O)(=O)c1cccc(C(F)(F)F)c1)C(=O)NCc1cccs1 (stereo unspecified) | · | · | 1.1% | ? | 2.4% | 9.6
Nc1c(N(CCC2=CCCCC2)C(=O)c2ccccc2F)c(=O)[nH]c(=O)n1Cc1ccccc1 | · | · | ? | -25.1% | -9.7% | 13.2
CCCn1c(SCC(=O)Nc2cc(S(=O)(=O)N3CCCCC3)ccc2C)n[nH]c1=O | · | · | 0.5% | 5.9% | -17.0% | 19.4
Brc1ccc(C2=Nn3c(nnc3-c3n[nH]c4c3CCC4)SC2)cc1 | -3.8% | -20.5% | 0.92µM* | 0.92µM* | -3.4% | -15.6
C[C@H](CO)NC(=O)c1[nH]cnc1C(=O)Nc1ccc(CNC(=O)OC(C)(C)C)cc1 | · | · | -16.7% | ? | · | -16.9
S=C(NCc1ccco1)N1CCN(C/C=C/c2ccccc2)CC1 | -0.2% | 12.7% | -26.8% | ? | ? | 5.9
Cc1ccc(CC(=O)Nc2ccccc2-c2ccccc2)cc1C | 0.9% | -0.4% | ? | ? | -2.2% | 7.4

Screening data (PubChem)
